The values that follow come from ChEMBL document CHEMBL1157539, “Thousands of chemical starting points for antimalarial lead identification” (Nature, 2010).

The assay concerns Plasmodium falciparum. Kind of assay: GSK_TCMDC: Inhibition of Plasmodium falciparum 3D7 in whole red blood cells, using parasite LDH activity as an index of growth. Test compounds present at 2uM. Format: functional.
What is called Inhibition is the share of the control response that was lost under treatment. Read a high Inhibition as a response far below the control. In turn, `COc1ccc(C2C(C(=O)Nc3cc(Cl)c(OC)cc3OC)c3ccccc3C(=O)N2C)cc1` (centres undefined) registered an Inhibition of 100%.
The compound `CC(NC(=O)c1ccc(O)c(-c2ccc(Cl)c(Cl)c2)c1)C(=O)NC1CCCCC1` (centres undefined) registered an Inhibition of 96%.
As for `CC(C)(C)SC1SC(SC(C)(C)C)C(OC(=O)c2ccccc2)C(OC(=O)c2ccccc2)C1OC(=O)c1ccccc1` (centres undefined), the figure is 95%.
`O=C(Nc1ccc(-c2nc3ccccc3[nH]2)cc1)c1ccc(N2CCCC2)c([N+](=O)[O-])c1` had an Inhibition of 100%.
With `Cc1cccc2nc(-c3ccc(-c4cccc(CN5CCC(N)C5)c4)s3)[nH]c12.O=C(O)C(F)(F)F` (centres undefined) the figure was 95%; with `CCOC(=O)c1ccc(NC(=O)Nc2ccc(-c3ccc(-c4nc5ccccc5[nH]4)cc3)cc2)cc1`, 100%; with `CCCC(C)NC(=O)[C@H](Cc1ccccc1)NC(=O)c1ccc(O)c(-c2ccc(OC)cc2)c1` (some centres undefined), 85%.
With `CCOCn1c(-c2ccccc2)cc2c3c(N)nc(N)nc3ccc21` the figure was 91%; with `Cc1ccc(Nc2nccc(NCC(O)c3cccc(F)c3)n2)cc1` (centres undefined), 95%.
Regarding `O=C(CSc1nc2ccccc2c(=O)n1C1CC1)Nc1cc(C(F)(F)F)ccc1Cl`, the Inhibition amounted to 97%.
`c1ccc(C23NC(=Nc4nc5ccccc5[nH]4)NC2(c2ccccc2)NC(=Nc2nc4ccccc4[nH]2)N3)cc1` (centres undefined) showed an Inhibition of 97%.
In the case of `NC(=O)c1ccsc1NC(=O)CNC(c1ccccc1)c1ccc(Cl)cc1` (centres undefined), the Inhibition stood at 83%.
As for `O=C(COc1ccc(C(=O)c2ccccc2)cc1)Nc1nccs1`, the figure is 94%.
`Cc1nc2c(-n3cc(Cn4ccnc4)c4ccccc43)ncnc2n1-c1ccc(Cl)cc1Cl` had an Inhibition of 89%.
